Hits are enriched below; roughly 3.2% of the tested compounds scored in any of these assays.
dFosB act: enhances mouse delta FosB homodimer DNA binding; P13346; purified delta FosB, TAMRA-CDK5 oligo fluorescence polarization; percent of positive-control signal above neutral wells; activation, % at 25 µM; 340,000 compounds, 0.99% hits; AID 493131;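 active = mean activation above about 17%, with every replicate also reaching it, limit read from the data, passing the limit was not always enough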
Target sequence (P13346 whole entry, looked up): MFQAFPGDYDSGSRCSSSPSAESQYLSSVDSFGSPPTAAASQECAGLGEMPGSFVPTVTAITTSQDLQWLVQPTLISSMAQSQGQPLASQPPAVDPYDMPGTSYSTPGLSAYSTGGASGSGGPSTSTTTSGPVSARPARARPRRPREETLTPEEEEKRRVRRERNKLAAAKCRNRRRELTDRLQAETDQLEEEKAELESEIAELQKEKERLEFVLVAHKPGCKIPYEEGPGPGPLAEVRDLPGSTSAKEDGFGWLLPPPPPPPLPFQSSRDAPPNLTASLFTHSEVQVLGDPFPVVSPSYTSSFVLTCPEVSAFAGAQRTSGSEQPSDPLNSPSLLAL
CDK5 inh: blocks human CDK5/p35 kinase activity; 330,000 compounds, 0.01% hits; Q00535+Q15078; AID 488839; Recombinant CDK5/p35, ADP-Glo luminescence, 60 min; inhibition, % at 10 µM;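 active = highest replicate inhibition of at least 50% and at least 75% of replicates reaching 50%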;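 note: plate controls were DMSO neutral control for no effect and GW8510 at 10 µM for full effect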
SMARCA2 activ: increases SMARCA2 function in MMTV reporter cells; MG213 cells, MMTV-luciferase reporter, dexamethasone, overnight; activation, % at 9.1 µM; 370,000 compounds, 1% hits; AID 652017; in the data active = activation above about 7.8%;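 note: 0% = vehicle wells and 100% = reference activator wells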
Rtt109 Vps75: inhibitors of Candida albicans Rtt109/Vps75 histone acetyltransferase; 330,000 compounds, 0.16% hits; Q5AAJ8; inhibition, % at 34.9 µM; purified Rtt109/Vps75, ThioGlo CoA-SH fluorescence, 4 h;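 active = inhibition of at least 50% in every replicate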
esBAF inh: inhibitors of esBAF chromatin remodeling in mouse ES cells; AID 602393; 350,000 compounds, 2% hits; Bmi1-luciferase knock-in reporter, 24 h; 100% = twice the neutral-well signal; reporter increase, % at 12.5 µM; in the data active = activation above about 40%;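 note: 0% = median of the plate's neutral control wells and 100% = double that signal; a rise in the Bmi1 reporter signal indicates esBAF inhibition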
Dyrk1A ADPGlo: inhibitors of rat Dyrk1A kinase; Q63470; ADP-Glo luminescence, NFATc1 peptide; inhibition, % at 12.5 µM; 310,000 compounds, 0.43% hits; in the data active = inhibition above about 50%;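 note: plate controls were vehicle with enzyme for no effect and no enzyme for full effect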
An asterisk follows results filed as active.

Results for CCc1ccc(Cn2nnc(C(=O)Nc3cccc(C)c3)c2N)cc1 ?
dFosB act: -5.6; CDK5 inh: -1.2; SMARCA2 activ: -1.3; Rtt109 Vps75: -6.5; esBAF inh: 9.7; Dyrk1A ADPGlo: 13.9

Results for Cc1cccc(N/C=C/C(=O)c2ccc(Cl)cc2)c1 ?
dFosB act: -5.9; CDK5 inh: 1.1; SMARCA2 activ: 4.6; Rtt109 Vps75: -13.0; esBAF inh: 41.4; Dyrk1A ADPGlo: 0.5

Results for O=C(COC(=O)c1ccc(N2CCCC2=O)cc1)Nc1ccccc1 ?
dFosB act: -2.1; CDK5 inh: -0.4; SMARCA2 activ: -0.4; esBAF inh: -4.7

Results for Cc1cccnc1NC(=O)/C=C/c1ccc2c(c1)OCO2 ?
dFosB act: -4.7; CDK5 inh: 0.9; SMARCA2 activ: 2.2; Rtt109 Vps75: 1.1; esBAF inh: 36.8; Dyrk1A ADPGlo: 18.5

What do the screens show for `COc1ccc(OC)c(-c2c3cc(O)c(=O)cc-3oc3cc(O)c(O)cc23)c1`?
dFosB act: 46.1*; CDK5 inh: 4.9; Rtt109 Vps75: 0.0; Dyrk1A ADPGlo: 4.0

Results for CC(=O)c1ccc(S(=O)(=O)Nc2cccc(S(=O)(=O)NC3=NCCC3)c2)cc1 ?
dFosB act: -4.4; CDK5 inh: -1.4; SMARCA2 activ: -2.3; Rtt109 Vps75: -2.0; Dyrk1A ADPGlo: -2.9

What do the screens show for `CC1Cc2ccccc2N1C(=O)c1ccc(N2CCCC2)c([N+](=O)[O-])c1` (stereo unspecified)?
dFosB act: -0.7; CDK5 inh: -0.8; SMARCA2 activ: -3.8; Rtt109 Vps75: 57.5*; esBAF inh: 11.0; Dyrk1A ADPGlo: -0.9

How did CCOc1ccccc1-c1c2cc(O)c(=O)cc-2oc2cc(O)c(O)cc12 do in these assays?
dFosB act: 51.3*; CDK5 inh: 6.9; Rtt109 Vps75: 6.0; Dyrk1A ADPGlo: 6.1

How did C[C@@H]1CCCCO[C@@H](CN(C)S(=O)(=O)c2cccs2)[C@@H](C)CN([C@@H](C)CO)C(=O)c2cc(NS(=O)(=O)c3cccs3)ccc2O1 do in these assays?
esBAF inh: 3.4

What do the screens show for `O=C(c1ccc(Cn2c(=S)[nH]c3ccc(N4CCOCC4)cc3c2=O)cc1)N1CCN(c2ccc(F)cc2)CC1`?
dFosB act: -9.3; CDK5 inh: -1.3; SMARCA2 activ: -0.1; Rtt109 Vps75: -26.0; Dyrk1A ADPGlo: -1.0

What do the screens show for `C[C@@H]1CN([C@H](C)CO)C(=O)c2cc(NC(=O)c3ccncc3)ccc2O[C@H]1CN(C)S(C)(=O)=O`?
esBAF inh: -2.5

Results for CCc1ccccc1NC(=O)C1CCN(C(=O)c2ccc([N+](=O)[O-])cc2)CC1 ?
dFosB act: -7.1; CDK5 inh: -0.1; SMARCA2 activ: 0.1; Rtt109 Vps75: 57.6*; esBAF inh: 1.3; Dyrk1A ADPGlo: -7.9

How did COCC(=O)N(C)C[C@H]1Oc2ncc(C#Cc3ccccc3)cc2C(=O)N([C@H](C)CO)C[C@@H]1C do in these assays?
esBAF inh: 2.6

How did N#Cc1cccc(-c2ccc3c(c2)[C@@H]2[C@@H](CCN2C(=O)c2ccncc2)[C@@H](CO)N3)c1 do in these assays?
esBAF inh: 61.4*

Results for COc1ccc(N(CC(=O)NC2CCCC2)S(=O)(=O)c2ccc(NC(C)=O)cc2)cc1 ?
dFosB act: -1.7; CDK5 inh: -2.2; SMARCA2 activ: 2.5; Rtt109 Vps75: 3.8; esBAF inh: -6.5; Dyrk1A ADPGlo: 0.7

Results for CCOc1ccc(-c2cc(C(=O)Nc3ccc(F)cc3)[nH]n2)c(C)c1 ?
SMARCA2 activ: 6.4; esBAF inh: 65.1*

Results for O=c1[nH]c2ccccc2nc1/C=C(\O)c1cccs1 ?
dFosB act: -2.7; CDK5 inh: 0.4; SMARCA2 activ: 5.4; Rtt109 Vps75: -2.6; Dyrk1A ADPGlo: 12.6

Results for CCCNC(=O)Nc1ccc2c(c1)C(=O)N(C)C[C@@H](OC)[C@@H](C)CN(Cc1ccc(-c3ccccn3)cc1)[C@@H](C)CO2 ?
esBAF inh: 6.2

How did Cc1cc(C)c2c(N)c(C(=O)NNC(=O)c3ccccc3)sc2n1 do in these assays?
dFosB act: 0.2; CDK5 inh: -1.6; SMARCA2 activ: 7.5; Rtt109 Vps75: 6.6; esBAF inh: 66.4*; Dyrk1A ADPGlo: 4.0

Screening results from PubChem BioAssay.
